We go through three compounds from PubChem BioAssay (EPA / NIEHS).

Results filed as inconclusive are left out. Active and inactive are the calls of the source. How the source made its calls, unless noted: active means hit-call score of the fitted dose curve at least 0.9, where 1 is the maximum; inconclusive means response in the unintended direction; inactive means score below 0.9.

Assay [1] is described as follows: TOX21_p53_BLA_p2_viability: Viability Assessment in the Tox21 HCT-116 p53 Agonism Beta-lactamase Assay, Phase 2 (AID 2283591).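 Further: compound exposure lasted 16 h at 37 °C; actives lower the ATP signal meaning cytotoxicity.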 The gist of the method:
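HCT-116 p53-bla cells (4000/well) rested 5 h at 37C, then received compounds in DMSO (217-fold dilution) for 16 h at 37C, 5% CO2. After the CCF4 read, CellTiter-Glo was added; ATP luminescence was read after 30 min at room temperature.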

In assay [2] the target is Cellular tumor antigen p53 (Homo sapiens) (UniProt P04637). The assay can be described thus: TOX21_p53_BLA_p2_ratio: Tox21 HCT-116 p53 Agonism Beta-lactamase Assay, Ratio, Phase 2 (AID 2283592). The gist of the method: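 HCT116 p53-bla; 4000 cells/well; 5 h pre-incubation; cpd in DMSO, 217-fold dilution; 16 h 37C/5% CO2; CCF4-AM 2 h RT; Ex 405, Em 460/530 ratio; DMSO = baseline; positive fitting direction.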
Sequence of Cellular tumor antigen p53 (Homo sapiens) (P04637 whole entry, looked up): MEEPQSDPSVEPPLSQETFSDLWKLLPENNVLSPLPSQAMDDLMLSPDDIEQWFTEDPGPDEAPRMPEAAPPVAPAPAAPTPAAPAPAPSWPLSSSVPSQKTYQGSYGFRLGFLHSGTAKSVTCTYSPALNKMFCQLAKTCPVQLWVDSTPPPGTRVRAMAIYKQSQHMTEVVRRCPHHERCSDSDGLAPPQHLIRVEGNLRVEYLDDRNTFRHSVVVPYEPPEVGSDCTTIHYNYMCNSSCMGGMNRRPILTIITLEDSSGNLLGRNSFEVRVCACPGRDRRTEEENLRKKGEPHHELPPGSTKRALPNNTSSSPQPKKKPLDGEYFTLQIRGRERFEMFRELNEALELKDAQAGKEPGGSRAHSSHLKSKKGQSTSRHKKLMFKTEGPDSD

Assay [3] can be described thus: TOX21_p53_BLA_p3_viability: Viability Assessment in the Tox21 HCT-116 p53 Agonism Beta-lactamase Assay, Phase 3 (AID 2283593).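 Further: cells exposed to compound for 16 h before reading.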 The gist of the method:
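HCT-116 cells (4000/well) rested 5 h at 37C, then got DMSO compounds by pin tool (217-fold dilution) for 16 h at 37C, 5% CO2. After the bla read, CellTiter-Glo was added and luminescence read at 30 min, room temperature.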

The target in assay [4] is Cellular tumor antigen p53 (Homo sapiens) (UniProt P04637). The assay can be described thus: TOX21_p53_BLA_p3_ratio: Tox21 HCT-116 p53 Agonism Beta-lactamase Assay, Ratio, Phase 3 (AID 2283596). In outline: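 HCT116 p53-bla cells (4000/well) given compound in DMSO (217-fold dilution) after 5 h, incubated 16 h at 37C. CCF4-AM substrate 2 h at room temperature; 460/530 nm emission ratio, gain fitted against DMSO.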

Assay [5] is described as follows: TOX21_p53_BLA_p4_viability: Viability Assessment in the Tox21 HCT-116 p53 Agonism Beta-lactamase Assay, Phase 4 (AID 2283597).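 Further: hits lower the luminescence signal meaning cytotoxicity.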 In outline: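 Cells plated, 5 h pre-incubation; DMSO compounds pinned (217-fold dilution); 16 h, 37C/5% CO2; CCF4-AM 2 h RT; CellTiter-Glo 30 min RT; luminescence read.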
For assay [6], the target named is Cellular tumor antigen p53 (Homo sapiens) (UniProt P04637). The assay can be described thus: TOX21_p53_BLA_p4_ratio: Tox21 HCT-116 p53 Agonism Beta-lactamase Assay, Ratio, Phase 4 (AID 2283601). The gist of the method:
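HCT116 cells carrying an inducible beta-lactamase reporter were plated at 4000 cells/well, rested 5 h, then exposed to compounds in DMSO (217-fold dilution) for 16 h at 37C. CCF4-AM substrate was loaded 2 h at room temperature; 460/530 nm emission ratio scored gain-of-signal versus DMSO.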

The nature of assay [7]: TOX21_p53_BLA_p5_viability: Viability Assessment in the Tox21 HCT-116 p53 Agonism Beta-lactamase Assay, Phase 5 (AID 2283600). In outline:
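4000 cells/well; 5 h pre-incubation; DMSO compounds pin-transferred, 217-fold dilution; 16 h, 37C/5% CO2; CCF4-AM 2 h RT; CellTiter-Glo 30 min RT; luminescence.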

In assay [8] the target is Cellular tumor antigen p53 (Homo sapiens) (UniProt P04637). The experiment in a line: TOX21_p53_BLA_p5_ratio: Tox21 HCT-116 p53 Agonism Beta-lactamase Assay, Ratio, Phase 5 (AID 2283599). The gist of the method:
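HCT-116 cells carrying a p53-inducible beta-lactamase reporter were seeded at 4000 cells/well and dosed after 5 h with compound in DMSO (217-fold dilution). After 16 h at 37C, CCF4-AM substrate was added for 2 h, and the 460/530 nm emission ratio was scored as gain-of-signal versus DMSO.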

The nature of assay [9]: CCTE_Deisenroth_AIME_96WELL_CTox_Active: Cytotoxicity Assessment (CTOX) in CCTE's 96-well Estrogen Receptor Transactivation Assay with AIME metabolic competence (metabolism positive), Deisenroth Lab (AID 2284028). In outline:
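Chemicals (0.002–200 uM) were first incubated 2 h with alginate-immobilized phenobarbital/beta-naphthoflavone-induced male rat liver S9; conditioned medium then went onto VM7Luc4E2 cells for 24 h, with viability read by protease-substrate fluorescence, fitted bidirectionally.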

Assay [10] can be described thus: CCTE_Shafer_MEA_dev_firing_rate_mean: CCTE's Neural Network Formation Assay for Mean Firing Rate, Shafer Lab (AID 2284031; active means hit-call score of the fitted dose curve at least 0.9, where 1 is the maximum; inactive means score below 0.9). In outline: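 Rat primary cortical neurons were seeded on multielectrode arrays and treated from plating through day 12, with redosing at each feed. Spontaneous spiking was recorded four times; mean firing rate AUC was fitted downward against DMSO.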

The nature of assay [11]: CCTE_Shafer_MEA_dev_per_burst_spike_percent: CCTE's Neural Network Formation Assay for Percent of Spikes in a Burst, Shafer Lab (AID 2284032; active means hit-call score of the fitted dose curve at least 0.9, where 1 is the maximum; inactive means score below 0.9). The gist of the method: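 Rat primary cortical neurons on 16-electrode MEA wells, dosed from plating day 0 for 12 days with renewal on DIV 5 and 9; spikes-in-bursts percentage averaged over bursting electrodes, collapsed as AUC across days 5, 7, 9, 12; loss direction versus DMSO.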

A short description of assay [12]: CCTE_Shafer_MEA_dev_active_electrodes_number: CCTE's Neural Network Formation Assay for Number of Active Electrodes, Shafer Lab (AID 2284040). The gist of the method:
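Primary rat cortical neurons on 16-electrode MEA wells, exposed from day 0 through day 12 with compound renewed at DIV 5 and 9 feeds. Active electrodes (mean firing ≥5 spikes/min) counted at DIV 5, 7, 9, 12; trapezoidal AUC across days, loss-of-signal versus DMSO.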

A short description of assay [13]: CCTE_Shafer_MEA_dev_burst_rate: CCTE's Neural Network Formation Assay for Burst Rate, Shafer Lab (AID 2284042; active means hit-call score of the fitted dose curve at least 0.9, where 1 is the maximum; inactive means score below 0.9). The gist of the method:
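Cells plated, treated day 0; recorded DIV 5, 7, 9, 12; fed and re-treated DIV 5, 9. Endpoint: bursts per recording time, active-electrode well mean, trapezoidal AUC, fitted in decreasing direction against DMSO baseline.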

Assay [14] can be described thus: CCTE_Shafer_MEA_dev_bursting_electrodes_number: CCTE's Neural Network Formation Assay for Number of Bursting Electrodes, Shafer Lab (AID 2284043). The gist of the method:
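Primary rat cortical neurons were cultured on PEI-coated 48-well MEA plates (16 electrodes/well) and exposed from plating through day 12, with compound renewed at feeds on DIV 5 and 9. Electrodes bursting ≥1 per 2 min were counted on DIV 5, 7, 9, 12; trapezoidal AUC taken.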

A short description of assay [15]: CCTE_Shafer_MEA_dev_per_burst_interspike_interval: CCTE's Neural Network Formation Assay for Burst Interspike Interval, Shafer Lab (AID 2284044; active means hit-call score of the fitted dose curve at least 0.9, where 1 is the maximum; inactive means score below 0.9;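 further: mean spike spacing inside bursts as AUC over recordings on days 5 7 9 12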). In outline:
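Neurons from rat cortex plated onto PEI-coated MEA wells with laminin […] at 1.5 x 10^5 cells/well, then treated from day 0. Media and compound fully replaced on DIV 5 and 9. Extracellular spontaneous firing recorded four times; interspike interval per burst summarised as AUC.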

Assay [16] is described as follows: CCTE_Shafer_MEA_dev_burst_duration_mean: CCTE's Neural Network Formation Assay for Mean Burst Duration, Shafer Lab (AID 2284045; active means hit-call score of the fitted dose curve at least 0.9, where 1 is the maximum; inactive means score below 0.9). The gist of the method: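 Primary rat cortical neurons on PEI-coated 16-electrode MEA wells, exposed from plating through day 12 with compound renewed at DIV 5 and 9; spontaneous activity recorded days 5, 7, 9, 12. Well-mean burst duration collapsed as trapezoidal AUC, fitted for loss versus DMSO.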

Assay [17] in a line: CCTE_Shafer_MEA_dev_interburst_interval_mean: CCTE's Neural Network Formation Assay for Mean Interburst Interval, Shafer Lab (AID 2284046; active means hit-call score of the fitted dose curve at least 0.9, where 1 is the maximum; inactive means score below 0.9;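 further: well-mean interburst interval of bursting electrodes as AUC over four recording days; curve fitted for decrease in interburst interval relative to DMSO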). The gist of the method:
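Developing rat cortical networks on 48-well MEAs receive compound from the day of plating. Burst intervals from each active electrode are averaged per well, and AUC over the recording days is fitted in the negative direction against DMSO.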

A short description of assay [18]: CCTE_Shafer_MEA_dev_inter_network_spike_interval_mean: CCTE's Neural Network Formation Assay for Mean Inter-network Spike Interval, Shafer Lab (AID 2284047; active means hit-call score of the fitted dose curve at least 0.9, where 1 is the maximum; inactive means score below 0.9). The gist of the method:
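Rat cortical cultures, 1.5 x 10^5 cells/well on 48-well MEA plates; continuous exposure days 0–12, medium and compound refreshed DIV 5, 9. Mean time between consecutive network-spike peaks; AUC across DIV 5/7/9/12; DMSO baseline, negative fitting direction.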

Assay [19] in a line: CCTE_Shafer_MEA_dev_network_spike_number: CCTE's Neural Network Formation Assay for Number of Network Spikes, Shafer Lab (AID 2284048; active means hit-call score of the fitted dose curve at least 0.9, where 1 is the maximum; inactive means score below 0.9;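 further: synchronized bursts across electrodes counted on days 5 7 9 12 and integrated as AUC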). In outline: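 Primary rat cortical neurons were seeded at 1.5 x 10^5 cells/well on PEI-coated 16-electrode MEA wells with laminin, exposed from plating day 0, compound renewed at DIV 5 and 9. Network spikes were recorded on days 5, 7, 9, 12 and summarized as trapezoidal AUC versus DMSO.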

Assay [20] is described as follows: CCTE_Shafer_MEA_dev_network_spike_peak: CCTE's Neural Network Formation Assay for Mean Number of Electrodes in Network Spike, Shafer Lab (AID 2284049; active means hit-call score of the fitted dose curve at least 0.9, where 1 is the maximum; inactive means score below 0.9). The gist of the method:
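Continuous 12-day exposure of rat cortical cultures, starting at plating, on MEA plates. Endpoint: electrodes participating in network-spike peaks, AUC across DIV 5–12, DMSO as negative control.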

Assay [21] in a line: CCTE_Shafer_MEA_dev_spike_duration_mean: CCTE's Neural Network Formation Assay for Mean Spike Duration, Shafer Lab (AID 2284051; active means hit-call score of the fitted dose curve at least 0.9, where 1 is the maximum; inactive means score below 0.9). The gist of the method: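 Readout is the average length of network spikes, clustered firing across electrodes, summed over DIV 5, 7, 9 and 12 as area under the curve. Neurons from rat cortex developed networks on MEA plates under continuous 12-day exposure.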

Assay [22] can be described thus: CCTE_Shafer_MEA_dev_network_spike_duration_std: CCTE's Neural Network Formation Assay for Standard Deviation of Network Spike Duration, Shafer Lab (AID 2284052; active means hit-call score of the fitted dose curve at least 0.9, where 1 is the maximum; inactive means score below 0.9;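 further: hits are decreases in network spike duration SD versus DMSO vehicle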). The gist of the method: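 Read-out is the trapezoidal area-under-the-curve across recordings made on days 5, 7, 9 and 12, fitted in the negative direction against DMSO baseline. Neurons were primary rat cortical cells treated from day 0, with treatment renewed at each feed.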

The nature of assay [23]: CCTE_Shafer_MEA_dev_per_network_spike_spike_number_mean: CCTE's Neural Network Formation Assay for Mean Number of Spikes in a Network Spike, Shafer Lab (AID 2284053; active means hit-call score of the fitted dose curve at least 0.9, where 1 is the maximum; inactive means score below 0.9). The gist of the method: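 Continuous twelve-day exposure of developing rat cortical networks grown over 16 microelectrodes per well; spontaneous firing is captured at four time points, and the per-network-spike spike number is integrated over development by trapezoidal AUC.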

A short description of assay [24]: CCTE_Shafer_MEA_dev_per_network_spike_spike_percent: CCTE's Neural Network Formation Assay for Percent of Spikes in a Network Spike, Shafer Lab (AID 2284054; active means hit-call score of the fitted dose curve at least 0.9, where 1 is the maximum; inactive means score below 0.9). In outline:
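Primary rat cortical neurons on 16-electrode MEA wells (PEI-coated, laminin at plating), exposed from day 0 with renewal at DIV 5 and 9; spikes within 0.05 s of network-spike peaks over total spikes, AUC across days 5, 7, 9, 12.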

Assay [25] is described as follows: CCTE_Shafer_MEA_dev_LDH: CCTE's Lactate Dehydrogenase Assay for Cytotoxicity in the Neural Network Formation Assay, Shafer Lab (AID 2284068).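 Further: exposure for twelve days from plating with re-dosing on DIV 5 and 9.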 The gist of the method: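 Cytotoxicity companion to network-formation recordings: rat cortical neurons received compound over 12 days of development, re-dosed at DIV 5 and 9 feeds. Viability was inferred from LDH enzyme activity relative to DMSO.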

Assay [26] can be described thus: CCTE_Shafer_MEA_dev_mutual_information_norm: CCTE's Neural Network Formation Assay for Mutual Information Normalization, Shafer Lab (AID 2284091; active means hit-call score of the fitted dose curve at least 0.9, where 1 is the maximum; inactive means score below 0.9). The gist of the method: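 Rat cortical cultures, 48-well MEA, continuous exposure DIV 0–12 with full media/compound change DIV 5 and 9. Readout: inter-electrode mutual information, AxIS adaptive spike detection; AUC across DIV 5/7/9/12 recordings; DMSO baseline, negative fitting direction.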

Assay [27] can be described thus: CCTE_Shafer_MEA_dev_correlation_coefficient_mean: CCTE's Neural Network Formation Assay for Mean Correlation Coefficient, Shafer Lab (AID 2284093; active means hit-call score of the fitted dose curve at least 0.9, where 1 is the maximum; inactive means score below 0.9). The gist of the method: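 Read-out: well-mean correlation coefficient of spike trains between electrode pairs, collapsed over four recording days as trapezoidal area-under-the-curve. Developing rat cortical neuron networks grown on MEAs received test chemical continuously from plating.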

`CCCCN=C=O`: the compound was classed as inactive in [1], in [2], in assay [3], in assay [4], in assay [5] and in [6].
On to `BrCCc1ccccc1`, for which the call in assay [1], in assay [2], in assay [3], in [4], in [5] and in [7] was inactive.
By AC50 is commonly meant the concentration at which the activity in the assay is half-maximal. Take `c1ccc2c(c1)cc1ccc3cccc4ccc2c1c34`: the outcome in [1], in [3], in assay [5], in assay [7], in assay [9] and in assay [10] was inactive. Besides, the result in assay [11], in assay [12], in [13], in [14], in assay [15] and in assay [16] was inactive. Besides, the call in assay [17], in assay [18], in [19], in assay [20], in [21] and in [22] was inactive. In addition, the call in assay [23], in assay [24], in [25], in assay [26] and in [27] was inactive. For the same compound, the AC50 in assay [2] is 2050 nM (active); in assay [4] it was 4140 nM (active); in assay [8], 1560 nM (active); in assay [6], 2390 nM (active).
